In the library only some 2.3% were active in any assay of this set; here they are far more common.
NTR1 agonist: agonists of human NTR1, primary screen, imaging, U2OS cells, beta-arrestin-GFP, high content; Neurotensin receptor type 1 (Homo sapiens), P30989; NTR1-U2OS beta-arrestin-GFP spot imaging, agonist mode; activation, % at 20 µM; 330,000 tested, 0.17% active;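 active = activation at or above 40% of the spot to cytoplasm intensity ratio, with at least 20 cells analyzed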
HTR2A ag: mouse Htr2a agonists via beta-arrestin recruitment, primary screen, cell-based, luminescence. CHO-K1 mHTR2A beta-arrestin complementation; percent of 30 µM serotonin response. 5-hydroxytryptamine receptor 2A (Mus musculus), P35363. 360,000 tested, 0.66% active. activation, % at 7.6 µM;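 active = activation above a run cutoff, the mean activation of all tested compounds plus 3 SD, cut at about 14% in these data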
ABHD5 PLIN5 PPI: ABHD5-PLIN5 interaction inhibitors, primary screen, cell lysate, split luciferase complementation, luminescence. Perilipin-5 (Homo sapiens) + 1-acylglycerol-3-phosphate O-acyltransferase ABHD5 (Homo …. Split G. princeps luciferase complementation, 4 h. inhibition, % at 4 µM. 360,000 tested, 0.78% active;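 active = inhibition above the mean inhibition across every tested compound plus 3 SD, cut at about 22% in these data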
Target sequence (Q00G26 whole entry, looked up): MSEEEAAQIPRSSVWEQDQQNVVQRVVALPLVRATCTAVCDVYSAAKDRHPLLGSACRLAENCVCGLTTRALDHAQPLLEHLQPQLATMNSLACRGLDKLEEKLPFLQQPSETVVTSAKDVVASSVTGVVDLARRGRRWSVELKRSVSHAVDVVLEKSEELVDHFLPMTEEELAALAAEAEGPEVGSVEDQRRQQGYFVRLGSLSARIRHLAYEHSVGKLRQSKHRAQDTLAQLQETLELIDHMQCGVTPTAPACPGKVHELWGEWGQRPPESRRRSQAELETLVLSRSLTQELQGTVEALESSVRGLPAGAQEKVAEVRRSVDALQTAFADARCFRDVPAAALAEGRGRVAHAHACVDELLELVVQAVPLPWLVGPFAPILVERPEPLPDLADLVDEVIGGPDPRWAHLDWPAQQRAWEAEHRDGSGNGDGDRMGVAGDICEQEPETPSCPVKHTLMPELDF
Target sequence (Q8WTS1 whole entry, looked up): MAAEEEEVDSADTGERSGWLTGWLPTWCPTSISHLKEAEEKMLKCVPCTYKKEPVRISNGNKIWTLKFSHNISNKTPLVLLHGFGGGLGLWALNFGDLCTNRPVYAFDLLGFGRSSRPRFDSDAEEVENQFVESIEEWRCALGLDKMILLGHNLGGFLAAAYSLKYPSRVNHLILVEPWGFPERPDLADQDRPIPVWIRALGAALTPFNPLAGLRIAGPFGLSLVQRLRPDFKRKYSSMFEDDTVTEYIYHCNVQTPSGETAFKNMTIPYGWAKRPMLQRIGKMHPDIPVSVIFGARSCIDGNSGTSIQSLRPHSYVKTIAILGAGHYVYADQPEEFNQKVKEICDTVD
Exocytosis inh: LAMP-1 surface exposure blockers, TALL-104 cells – cell-based, flow cytometry, MLPCN library, primary screen. inhibition, % at 10 µM. AID 651702, 2012. TALL-104 LAMP-1 surface exposure; cells stimulated with thapsigargin and PMA. 360,000 tested, 0.66% active;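 active = inhibition above about 55%, limit read from the data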
Beta2AR agonist: beta2AR agonists driving receptor internalization, primary screen, cell-based, FAP fluorogen, flow cytometry; Beta-2 adrenergic receptor (Homo sapiens), P07550; Am2.2-beta2AR cells; response, % (test concentration not listed); 340,000 tested, 0.43% active; AID 504454, 2011;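 active = response above a set limit, near 3 SD of response in nonfluorescent compounds, cut at about 42% in these data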
Exocytosis CP01: inhibitors of lytic granule exocytosis, confirmation, TALL-104 cells, flow cytometry, Cherry Pick01; shares compounds with Exocytosis inh; 1,500 tested, 11% active; LAMP-1 externalization; stimulated with PMA plus thapsigargin; inhibition, % at 10 µM; in the data active = inhibition above about 60%
Numbers stand for hits; - = inactive; . = not tested or not shown.

SMILES	NTR1 agonist	HTR2A ag	ABHD5 PLIN5 PPI	Exocytosis inh	Beta2AR agonist	Exocytosis CP01
O=C(O)c1cc2cc(Oc3ccccc3)ccc2[nH]1	-	-	-	-	-	.
COc1ccc(S(=O)(=O)/N=C2/C=CC(=O)C(C)=C2C)cc1	-	-	-	-	-	.
C[C@H](c1ccccc1)N1C[C@H](COCc2ccccc2)Oc2cc(N3CC[C@H](N(C)C)C3)ccc2S1(=O)=O	.	-	-	68	.	-
COc1ccc([C@H]2CC(=O)C=C(c3cccc(C(C)C)c3)C2)cc1	-	-	-	-	-	.
Cc1ccc2oc(=O)n(CCOc3ccccc3C)c2c1	-	-	-	64	-	-
CN1CCN(CC(O)COC(c2ccc(Cl)cc2)c2ccc(Cl)cc2)CC1 (configuration not stated)	-	-	-	57	-	-
Cc1ccc(S(=O)(=O)c2cc3c(=O)n4ccccc4nc3n(Cc3ccco3)c2=N)cc1C	-	.	.	.	.	.
Cc1ccccc1C(=O)N1CCC(C(=O)N2CCN(S(=O)(=O)c3ccccc3F)CC2)CC1	-	-	-	-	-	.
CCC1=C2CC[C@H]3C(=O)N(C)C(=O)[C@H]3[C@H]2[C@@]2(Cc3ccccc3)C(=NCC(=O)OC)OC(=O)N2C1=O	-	-	-	84	-	-
COc1ccc(CC(=O)Nc2cc(Cl)ccc2N2CCCC2)cc1	-	-	-	67	-	-
CN(Cc1ccc2ccccc2c1)C(=O)c1ccc(C(F)(F)F)cc1	-	-	-	60	-	-
O=C(Nc1nc(-c2nc3ccccc3s2)cs1)c1ccc(S(=O)(=O)N2CCOCC2)cc1	-	-	-	62	-	-
COc1ccc(CN(C)C(=O)c2ccc(Oc3ccccc3)cc2)cc1F	-	-	-	67	-	-
CCOC(=O)N1CCN(C(c2ccccc2)c2sc3nc(C)nn3c2O)CC1 (configuration not stated)	-	-	-	-	-	.
COc1cc(OC)c2c(-c3ccccc3)cc(=O)oc2c1C(CCN1CCOCC1)c1ccc2c(c1)OCO2 (configuration not stated)	-	-	-	-	-	.
CN(C)C(=O)c1c2c(nc3ccccc13)CCCC2	-	-	-	107	-	-
COc1ccc(OC)c(NC(=O)c2ccccc2N(C)S(=O)(=O)c2ccc(C)cc2)c1	-	-	-	61	-	-
C#CCOCCOCCOCCNc1nc(N2CCN(C(=O)Cn3cc(CCCCN)nn3)CC2)nc(N2CCN(C(=O)Cn3cc(CCCCN)nn3)CC2)n1	-	-	-	-	-	.
COc1ccc(OC)c(/C=N/NC(=O)c2[nH]nc3c2CCc2ccccc2-3)c1	-	-	-	-	-	.
Cc1nc(-c2ccc(S(=O)(=O)Oc3ccccc3Cl)s2)cs1	-	-	-	-	-	.
COc1ccc(-c2csc3ncnc(N4CCN(c5ccc(OC)cc5)CC4)c23)cc1	-	-	-	-	-	.
Cc1ccc(S(=O)(=O)CCC(=O)Nc2cc(C)on2)cc1	.	-	-	-	.	.
Cc1onc(-c2ccccc2)c1C(=O)N1CCC(C)(C(=O)O)C1 (configuration not stated)	.	-	-	-	.	.
CCOC(=O)C1(CCOc2ccccc2)CCN(Cc2ccc(OC)cc2)CC1	.	-	-	80	-	-
O=C(O)[C@@H]1CCCN1S(=O)(=O)c1cccc2cccnc12	-	-	-	-	-	.
SMILES	NTR1 agonist	HTR2A ag	ABHD5 PLIN5 PPI	Exocytosis inh	Beta2AR agonist	Exocytosis CP01
Cc1cc(Br)cn2c(Cc3ccsc3)c(-c3ccco3)nc12	.	-	-	60	.	-
O=C(O)c1ccc(N/N=C/c2cn(Cc3ccc(F)cc3)c3ccccc23)cc1	-	-	-	-	-	.
CC(=O)c1c(C(C)=O)c(C)n(C2CCCCC2)c1C	-	-	-	-	-	.
COc1cccc(CN2C(=O)[C@H]3Cc4c([nH]c5ccccc45)C(C)(C)N3C2=O)c1	-	-	-	78	-	-
Cc1ccccc1NC(=O)Cc1nc(-c2ccc3ccccc3c2)cs1	-	-	-	-	-	.
COc1ccccc1C(=O)Nc1ccc(N2CCN(Cc3ccccc3)CC2)cc1	-	-	-	-	-	.
CC(C)CC1(C)NC(=O)N(CC(=O)Nc2ccccc2Br)C1=O (configuration not stated)	-	-	-	-	-	.
CCOC(=O)c1c(C)[nH]c(C)c1S(=O)(=O)N(C)CC(=O)NCc1ccc(F)cc1	-	-	-	-	-	.
COC(=O)[C@@H]1C[C@@]2(O)[C@H](O)[C@H](O)[C@H](O)C[C@H]2N1Cc1cccc2ccccc12	-	-	-	70	-	-
O=C(O)c1ccccc1N=Cc1c(O)n(-c2nccs2)c(=O)c2ccccc12	-	-	-	-	-	.
Cc1ccsc1CN(C)C(=O)c1ccc(Oc2ccccc2)cc1	-	-	-	113	-	-
Oc1ccc(C[C@H]2CNCCN2CC2(c3ccccc3)CC2)cc1	-	-	-	-	-	.
CCOC(=O)N1CCN(CC(O)COc2c(C)cc(C)cc2C)CC1 (configuration not stated)	-	-	-	62	-	-
Cc1ccc(CCNC(=O)c2sc3nc4n(c(=O)c3c2C)CCC4)cc1	-	-	-	-	-	.
N#C/C(C(=O)NCc1ccco1)=C1/SC(Cc2ccc(Cl)cc2)C(=O)N1c1ccccc1 (configuration not stated)	-	-	-	-	-	.
COc1ccc(OC)c(NC(=O)c2cc(-c3cc(Cl)ccc3O)n[nH]2)c1	-	-	-	90	-	-
O=C(OCc1nc2ccccc2s1)c1ccco1	-	-	-	75	-	-
CCOC(=O)C1(CCOc2ccccc2)CCN(Cc2ccc(OCC)c(CO)c2)CC1	.	-	-	81	-	-
COc1ccc(CN(C)CC(O)COc2ccc(-c3ccccc3)cc2)cc1OC (configuration not stated)	-	-	-	63	-	-
CCCNC(=O)C1(C)CCCN(C(=O)COc2ccc(C(C)(C)C)cc2)C1 (configuration not stated)	.	-	-	-	.	.
COC(=O)c1c(NC(=O)CCl)sc(C(=O)N2CCOCC2)c1C	-	-	-	-	-	.
COc1cc(/C=C2/C(=O)NN(c3ccc(Cl)cc3)C2=O)ccc1OC(=O)c1ccco1	-	-	-	-	-	.
